Only a sample is shown.
aSyn 5UTR act – Activators via SNCA 5'UTR binding, MLPCN | alpha-synuclein 5'UTR reporter, activators screen | activity score, % (tested at 7.5 µM), hits read low | hit rate 7.1% among 300,000; in the data active means activity score below about -60%
The depositor's hits bear a star.

SMILES	aSyn 5UTR act
COc1ccc(-c2nnc(SC(C)C(=O)Nc3cccc(Cl)c3)o2)cc1 (stereo unspecified)	-160.4*
Nc1nc(SCC(=O)Nc2ccc(OCc3ccccc3)cc2)n[nH]1	-84.5*
COc1ccc(CNC(=O)CSc2nnc(NC(=O)c3ccccc3F)s2)cc1	-68.6*
O=C(Nc1cccnc1)c1cc2c(ccc3ccccc32)o1	-103.8*
COc1ccc(-n2nc(C(=O)NCC(=O)N3CCN(c4ccccc4)CC3)c3ccccc3c2=O)c(OC)c1	-78.2*
COc1ccc(C(=O)Nc2nccs2)cc1OC	-71.4*
COc1cccc(-c2nc3ccc(C(=O)NC(C)Cc4cccnc4)cc3o2)c1 (stereo unspecified)	-129.7*
COc1ccc(NC(=O)c2coc3ccccc23)cc1OC	-122.0*
O=C(Nc1ccc(F)cc1F)c1ccc2nc(N3CCOCC3)sc2c1	-62.5*
C(=C/c1nccc2c1[nH]c1ccccc12)/c1ccc2c(c1)OCO2	-131.6*
Cn1c(=O)c(-c2cc(Br)ccc2N)nc2ccccc21	-64.1*
C=CCc1c(C)nc(-c2ccccc2)nc1N/N=C(\C)c1ccc(N)cc1	-69.2*
COc1ccc(NC(=O)c2ccc(Br)o2)cc1	-159.5*
CC(=O)Oc1ccccc1/C=C/c1nc2ccccc2c(=O)o1	65.6
Fc1cc(F)c2nc(N3CCCC3)sc2c1	-92.8*
O=C(Nc1nnc(C2CCCCC2)s1)c1cccs1	-162.8*
Cc1cc(C)c(C#N)c(SCC(=O)c2cccs2)n1	-172.6*
O=C(Nc1cccc2ccccc12)/C(Cl)=C/c1ccccc1	-80.9*
COc1ccc(/C=N/Nc2nc(N)cc(Cl)n2)cc1OC	-74.5*
Cc1cccc(Nc2nc(N)nc(CSc3nccn3C)n2)c1	-99.5*
Nc1c(C(=O)Nc2cccc(F)c2)nnn1-c1ccc2c(c1)OCCO2	-101.0*
Cc1nc(C)c(-c2ccc(SCc3ccccc3F)nn2)s1	-150.7*
CC(=O)Nc1ccc(/C=C/c2ccc3c([N+](=O)[O-])cccc3n2)cc1	-163.7*
CC(C)c1ccc(NC(=O)c2ccc(Br)o2)cc1	-148.5*
Cc1csc2ncc(C(=O)Nc3cccc(C(F)(F)F)c3)c(=O)n12	-127.9*
SMILES	aSyn 5UTR act
Brc1ccc(-c2noc(CCc3ccccc3)n2)o1	-119.5*
COCCNC(=O)c1ccc2c(Cl)c3c(nc2c1)CCC3	-145.2*
CCCOC(=O)c1ccc(NC(=O)c2cnccn2)cc1	-104.0*
O=C(Nc1ccc(-c2ccc([N+](=O)[O-])cc2)cc1)c1ccccc1F	-69.3*
Cc1cccc2sc(NNC(=O)c3cc(=O)c4ccccc4o3)nc12	-62.2*
Cc1ccc(NC(=O)/C(Cl)=C\c2ccccc2)cc1	-105.2*
CCCc1cc(=O)n2[nH]c(-c3cccc(Br)c3)cc2n1	-180.6*
O=C(Nc1ccccc1)Nc1cccc2cccnc12	-178.1*
CCOc1ccc(C(=O)N[C@H](C(=O)Nc2cccc(S(=O)(=O)N3CCCCC3)c2)C(C)C)cc1	75.6
CCS/C(N)=N/N=C/c1cc(C)ccc1O	-82.2*
CC(=O)/C(N=Nc1ccc2c(c1)OCO2)=C(\C)O	-244.8*
Cc1ccc(S(=O)(=O)N(C)CC(=O)N/N=C/c2ccc(C)o2)cc1	46.5
O=[N+]([O-])c1nn(-c2ccc3c(c2)OCCO3)n(O)c1=NC1CCCCC1	-64.5*
COc1ccc(/C(N)=N/OC(=O)C2CCCCC2)cc1	-131.1*
CC(=O)Nc1cc(-c2nc3ccccc3o2)ccc1Cl	-77.1*
O=C(Nc1ccc(N2CCOCC2)c(Cl)c1)c1ccc(Cl)cc1	-126.4*
CC(=O)n1nc(-c2ccco2)nc1SCc1ccccc1	-88.7*
O=C(N/N=C/c1cccc([N+](=O)[O-])c1)c1ccc2c(c1)OCCO2	-125.9*
CCOC(=O)c1[nH]c2c(c1C)C(=O)CC(c1ccco1)C2 (stereo unspecified)	73.3
Cc1ccc(S(=O)(=O)N/N=C2/CC(c3ccccc3)Oc3ccccc32)cc1[N+](=O)[O-] (stereo unspecified)	-106.4*
COC(=O)/C(=C1/Oc2ccc(C(C)(C)C)cc2S1)C(F)(F)F	-224.4*
COc1cccc(/C=N/NC(=O)NC2CCCCC2)c1O	-96.6*
O=C(NCCc1ccc(Cl)cc1)c1ccc(Br)s1	-180.1*
COc1ccccc1C(=O)N(CCC1CCCN1C)c1nc2ccccc2s1 (stereo unspecified)	-103.2*
CC(=O)c1sc2c(c1OC(=O)c1ccc(Cl)cc1Cl)c(=O)n(-c1ccccc1)c(=S)n2-c1ccccc1	100.6
SMILES	aSyn 5UTR act
CN1CCN(CC(=O)Nc2ccc(OCc3ccccc3)cc2)CC1	-89.8*
COc1ccc(NC(=O)c2cc3ccccc3o/c2=N\NS(=O)(=O)c2ccc(C)cc2)cc1	-133.0*
Cc1nc(SCc2ccccc2)nc2c1CCC2	-115.0*
O=C(Nc1ccc(OC(F)(F)F)cc1)c1cnccn1	-195.0*
O=C(c1ccc(Cl)cc1)C(CN1CCCC1)c1ccccc1 (stereo unspecified)	-155.3*
O=C(CCl)NCc1cc(-c2ccc(Cl)cc2)no1	-65.3*
Cc1nc(NC(=O)c2cc3c(s2)CCCCC3)sc1C(=O)N(C)C	-175.3*
Cc1ccc2c(c1)[nH]c1c(=O)n(Cc3ccco3)cnc12	-118.4*
Cn1c(NC(=O)/C=C/c2ccc(Cl)c(Cl)c2)cc(=O)n(C)c1=O	-181.1*
COc1ccc(C(=O)Nc2ccccc2C(=O)Nc2ccccc2C(=O)O)cc1	-98.2*
